Measured values from ChEMBL document CHEMBL3988442, “University of Dundee, Small-Polar-MMV Screening Library” (2021).
Hit rate of the full screen: of about 48,000 compounds, about 13,000 (27%) showed an effect of 50% or more. The list shows a part of the results.

The compounds below were run on Wolbachia pipientis (assay: Anti-Wolbachia Cell-Based Screen). Settings: 5 µM.
Format: functional
Parameters: scale not given: in the data most compounds retested in dose-response had high values

| Structure (SMILES) | Percent Effect [%] |
| --- | --- |
| Cc1ncc(CN(C)C(=O)c2ccc3c(c2O)OC(C)(C)C3)s1 | -9.378 |
| O=C(CCn1cnnc1)N1CCCC(c2ncc[nH]2)C1 (centres undefined) | -20.34 |
| O=C(N1CCCC1)N1CCC2(CC1)COCCN(Cc1cccnc1)C2.O=C(O)C(F)(F)F.O=C(O)C(F)(F)F | -4.319 |
| Cc1ccsc1CNC1CCCc2c1cnn2C.Cl (centres undefined) | -3.429 |
| CCNC(=O)[C@@H]1C[C@@H](NC(=O)Cc2ccccn2)CN1CCCSC | -3.005 |
| CS(=O)(=O)c1ccccc1C(=O)NCCCN1CCc2ccccc2C1 | 5.39 |
| COc1cccc(CN2CCC3(CC2)CCN(c2ncc(C)cn2)C3)c1.O=C(O)C(F)(F)F | -9.924 |
| CS(=O)(=O)c1ccc2c(c1)N(C(=O)Cc1cccc(F)c1)CCC2 | 1.079 |
| Cc1cnn(CC2CN(Cc3cccc(C(=O)N(C)C)c3)CCO2)c1 (centres undefined) | 5.735 |
| CCOc1ccccc1Oc1ccc(CN)cn1 | 5.762 |
| CCS(=O)(=O)N1CCC2(CN(c3cccc(F)c3)C(=O)CN2C)C1.O=C(O)C(F)(F)F (centres undefined) | 7.629 |
| COc1ccc(-c2nnc([C@H]3CCN(CC(C)(C)C)C3)o2)cc1 | 4.195 |
| Cc1cccc(CN2CC3(CCN(C(=O)N(C)C)CC3)OCC2=O)n1.O=C(O)C(F)(F)F | 105.7 |
| CC(C)c1nc(CN2CCCC2CN2CCCC2)cs1 (centres undefined) | 11.4 |
| C[C@H](O)CNc1cc(-c2ccccc2)ncn1 | 111.5 |
| Cc1cc(N2CCCN(C(=O)Cc3cc(F)cc(F)c3)CC2)ccn1 | -40.46 |
| COCCN1C[C@@H]2CN(S(=O)(=O)c3cccs3)C[C@@H]2C1=O | -21.25 |
| CN(Cc1ccccc1)CC(O)Cn1cnc2ccccc2c1=O (centres undefined) | 5.606 |
| CCCN(CCOC)c1nc(C)nc2sccc12 | -21.15 |
| COCCC1(C(=O)O)CCCN(C(=O)c2cnc3c(c2)CCCC3)C1 (centres undefined) | 8.826 |

| Structure (SMILES) | Percent Effect [%] |
| --- | --- |
| CCOc1ccc(C(=O)Nc2c(C)nc3scc(C)n3c2=O)cc1 | -3.66 |
| CC(=O)c1ccc(C(=O)N(C)Cc2nc(-c3ccccn3)no2)s1 | -11.07 |
| O=C1CC(c2cccs2)c2cnn(C3CCCC3)c2N1 (centres undefined) | 48.91 |
| CCC(CCO)NS(=O)(=O)c1ccc(Br)cn1 (centres undefined) | -13.92 |
| Cc1cccc2c1nc(CCO)n2-c1ccc(C(=O)N2CCCC2)o1 | 4.629 |
| Cc1ccc(CNC(=O)CN(CCC(N)=O)c2ccc(F)cc2)cc1 | 105.8 |
| O=C(CCn1ncc2ccccc21)N1CCCC(Cc2cccnc2)C1 (centres undefined) | 101.6 |
| O=C(c1coc(COc2ccccc2F)n1)N1CCC[C@H]1CO | 111.3 |
| CN(Cc1ccco1)C(=O)c1ccc(=O)n(C)c1 | 12.27 |
| CCOCCN1CCN(CC(=O)N2CCCC2)CC1CC (centres undefined) | 98.08 |
| COc1cccc(CN2CC(O)CN(C(=O)C(C)(C)C)CC2=O)c1OC (centres undefined) | 116.9 |
| Cc1cc(C[C@@H]2CCC[C@H]2NCc2ccccc2C)on1.O=C(O)CC(O)(CC(=O)O)C(=O)O | 135 |
| CC1(C)CN(C(=O)NCCc2ccn(-c3ccccc3)n2)CCO1 | -7.348 |
| O=C(N1CCC(O)(C(F)(F)F)C1)C1(c2ccc(Cl)cc2)CC1 (centres undefined) | 16.08 |
| O=C(c1ccc2c(c1)[nH]c(=O)n2C1CCCC1)N1CC(O)C1 | -1.674 |
| Cn1c(=O)c2c(n3ncnc13)NC(=O)CC2c1ccc(F)cc1 (centres undefined) | 107.2 |
| CC(=O)N1CCN([C@@H]2CC[C@@H](NC(=O)c3cncc(C)c3)[C@H]2O)CC1 | -9.247 |
| CN(C)C[C@@H]1CN(C(=O)Cc2ccc3ccccc3c2)C[C@@H]1CO | -10.12 |
| COc1ccccc1C(=O)Nc1c(F)c(C(=O)NCCC(C)C)nn1C | 138.9 |
| Cc1ccc(NC(=O)CSCc2cccnc2)nc1 | 4.357 |

| Structure (SMILES) | Percent Effect [%] |
| --- | --- |
| COc1cccc(-c2ccc3nc(C4CCN(C(C)=O)CC4)nn3c2)c1 | 108.3 |
| Cn1cnc2c1C(COCC1CCOCC1)CN(C(=O)C1CC=CC1)C2.O=C(O)C(F)(F)F (centres undefined) | -7.237 |
| CC(C)Cc1noc(CN2CCN(CCO)CC2)n1 | -13.58 |
| Cc1ccc([C@@H]2CN(C(=O)CCc3cc(Cl)no3)C[C@H]2N(C)C)cc1 | -9.949 |
| CCN(CC)Cc1nc2c(o1)CN(C(=O)c1ccc3ncccc3c1)C2 | -8.46 |
| CSCCC(=O)NS(=O)(=O)c1ccc2c(c1)OCCO2 | 2.619 |
| Cc1ncc(CN(C)CC(O)c2ccc(OC(F)(F)F)cc2)s1 (centres undefined) | -20.59 |
| CCn1cc(C(=O)N2CCOC(c3nc(-c4cccs4)no3)C2)cn1 (centres undefined) | 116.8 |
| CC(=O)NC[C@H]1COCc2nc3c(C)cccc3n21 | 4.229 |
| CC(O)CN(Cc1cccc(C(=O)N(C)C)c1)c1ccccc1 (centres undefined) | 9.156 |
| CCOCCNC(=O)c1ccn(S(=O)(=O)c2ccc(C)cc2)c1 | -5.067 |
| O=C(O)C1(Cc2ccccc2Cl)CCN(c2ncccc2F)CC1 | -2.228 |
| COc1cccc(NC(=O)NC(C)(C)c2noc(C)n2)c1 | -4.672 |
| CC(C(=O)N1CCn2cncc2C1)N1C[C@@H](C)O[C@@H](C)C1 (some centres undefined) | 4.778 |
| Cc1nnc(N2CCCC3(CN(c4ccccn4)CCO3)C2)o1.O=C(O)C(F)(F)F (centres undefined) | 102.3 |
| Cc1cc(=O)[nH]cc1C(=O)N1CCN(C)c2ccccc2C1 | 99.2 |
| Cn1nnc2cc(C(=O)N3CCCC3Cc3ccccc3)ccc21 (centres undefined) | -4.659 |
| CN1CCc2c1nc1c(c2N)CCC1 | 94.13 |
| Cn1cnnc1-c1cncc(NCc2cccc3c2OC(C)(C)C3)c1 | -16.61 |
